Results published in PubChem BioAssay (NCI).
This is part of a sample that, as a whole, favours compounds with a hit. Of some 83,000 tested, about 20% had one in any assay.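 Activity criterion: percent growth below 10, measured after cells in 96-well plates were exposed to a single compound concentration for 48 hours.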 A number with no mark means an inactive call. The source made the active and inactive calls.

Legend:
Test in all cases: NCI-60 one-dose screen, 48 h (100 = growth as untreated, 0 = no growth, -100 = all killed)
Settings in all cases: 10 µM unless noted
DU-145 prostate = test system: DU-145 prostate
K-562 leukemia = test system: K-562 leukemia
MALME-3M melanoma = test system: MALME-3M melanoma
MDA-MB-231 breast = test system: MDA-MB-231 breast
RXF 393 renal = test system: RXF 393 renal
SF-268 CNS = test system: SF-268 CNS
SF-295 CNS = test system: SF-295 CNS
SF-539 CNS = test system: SF-539 CNS
UACC-257 melanoma = test system: UACC-257 melanoma
M14 melanoma = test system: M14 melanoma

Compound | growth (DU-145 prostate) | growth (K-562 leukemia) | growth (MALME-3M melanoma) | growth (MDA-MB-231 breast) | growth (RXF 393 renal) | growth (SF-268 CNS) | growth (SF-295 CNS) | growth (SF-539 CNS) | growth (UACC-257 melanoma) | growth (M14 melanoma)
CCOC(=O)c1ccc2c(c1)c1c(C)c3ccncc3c(C)c1n2C | 2.93% (active) | 7.07% (active) | -40.9% (active) | 2.92% (active) | -62.3% (active) | -7.28% (active) | 1.65% (active) | -0.581% (active) | -25.9% (active) | -57.2% (active)
Cn1cc(-c2nn3cc(-c4ccccc4)nc3s2)c2ccccc21 | 99.2% | 29.3% | 55.3% | 67.3% | 89.3% | 81.2% | 78.9% | 78% | 76.9% | 51.5%
O=C1c2cc3c(cc2-c2c1c1ccc(Cl)cc1c(=O)n2C[C@H](O)CO)OCO3 | 3.78% (active) | 10.4% | -26.7% (active) | 19.5% | -66.6% (active) | 4.7% (active) | -14.8% (active) | -33.1% (active) | -36% (active) | -14.2% (active)
O=C(c1ccc(Cl)cc1Cl)N1c2ccccc2Sc2ccccc21 | 65.2% | -42.2% (active) | 63.8% | 68.8% | 70% | 50% | 53.1% | 41.8% | 64.3% | 59.8%
COc1cc2c3c(c1O)-c1ccccc1[C@@H]1OC(=O)N(CC2)[C@H]31 | 120% | 112% | 103% | 93.1% | 97.6% | 104% | 103% | 108% | 95.6% | 103%
N#Cc1c(-c2ccccc2)nc2c(c(-c3ccccc3)nn2-c2ccccc2)c1-c1ccc(N2CCOCC2)cc1 | 91.5% | -20% (active) | 104% | 97.3% | 95% | 104% | 107% | 93.7% | 101% | 92.3%
CCn1cc(CNc2ccc(C(=O)Nc3cc4cc(OC)c(OC)cc4c(C)n3)cc2)c(C)n1 | 56.3% | 15.6% | 25.2% | 74.7% | 90.9% | 48.6% | 30.4% | 75.5% | 48.1% | 22.1%
C=C(C)[C@@H]1CC[C@]2(CO)CC[C@]3(C)[C@H](CC[C@@H]4[C@@]5(C)CCC(NCCc6ccc(O)cc6)C(C)(C)[C@@H]5CC[C@]43C)[C@@H]12 (stereo not given in full) | -96.5% (active) | -51.2% (active) | -81.5% (active) | -87.3% (active) | -91.2% (active) | -88.8% (active) | -95.8% (active) | -88% (active) | -78.2% (active) | -84.9% (active)
N#Cc1nc(-c2ccc(F)cc2)oc1S(=O)(=O)N1CCN(c2ccc(F)cc2)CC1 | 102% | 17.6% | 104% | 92% | 95.3% | 106% | 106% | 101% | 97.9% | 88.2%
COc1cccc(/C=C/C(=O)c2cc3c(N)c(C(=O)Nc4ccccc4C)sc3nc2C)c1 | 8.15% (active) | 12.9% | 78.6% | 52.8% | -10.2% (active) | 28.9% | 74% | 50.9% | 83.2% | 47.5%
CN(C)c1ccc(/C=C/C(=O)c2ccccc2)cc1 | 95.9% | 32% | 82.5% | 103% | 93.8% | 89.7% | 92.7% | 89.3% | 62.9% | 76%
CC[C@H](C)[C@H](NC(=O)[C@H](CCCNC(=N)N)NC(=O)[C@H](Cc1c[nH]c2ccccc12)NC(=O)[C@@H](NC(=O)[C@H](CCCCN)NC(=O)[C@H](CCCCN)NC(=O)[C@@H](NC(=O)[C@@H](NC(=O)[C@@H](NC(=O)[C@H](CCCCN)NC(=O)[C@H](Cc1ccccc1)NC(=O)[C@H](CCCCN)NC(=O)[C@H](CCCCN)NC(=O)[C@H](Cc1ccccc1)NC(=O)[C@@H](NC(=O)[C@@H](N)CCCCN)[C@@H](C)CC)[C@@H](C)O)[C@@H](C)CC)[C@@H](C)CC)C(C)C)C(=O)N[C@@H](Cc1ccccc1)C(=O)NCC(=O)N[C@@H](CCCNC(=N)N)C(=O)N[C@@H](Cc1ccccc1)C(N)=O | -64.4% (active) | 4.14% (active) | -64.4% (active) | -70.6% (active) | -2.96% (active) | -23.2% (active) | -34.1% (active) | -69.8% (active) | 47.3% | -18.4% (active)
Nc1c(C(=O)Nc2ccccn2)sc2nc3c(cc12)C(O)CCC3 (stereo not given) | 25% | 20.6% | 60.8% | 67.1% | 4.65% (active) | 44% | 4.92% (active) | 8.44% (active) | 53.2% | 21.1%
CN1CCN(CCOc2ccc(-c3cnc4c(-c5ccc(C(F)(F)F)cc5)cnn4c3)cc2)CC1 | 40.7% | -36% (active) | 50.4% | 31.6% | 32.4% | 48.7% | 64.4% | 67.6% | 8.47% (active) | -64.2% (active)
CCCNc1nc2ccccc2c2c(=O)c3cccc(Cl)c3sc12 | 98.2% | 86% | 81.9% | 105% | 98.5% | 101% | 98.8% | 110% | 107% | 101%
N#Cc1c(-c2ccccc2)cc(-c2ccccc2)n(CCCC(=O)NO)c1=O | 26.1% | 7.36% (active) | 11.1% | 35.1% | -1.83% (active) | 37.3% | 13.8% | 20.6% | 37.6% | 18.6%
COc1ccc2cc(-c3ccc(-c4ccc(C(=N)N)s4)s3)ccc2c1 | -67.2% (active) | -42.8% (active) | 101% | -15.2% (active) | -25.9% (active) | -33.9% (active) | 86% | 89.5% | 62.8% | 36.2%
CC(C)CCSc1nc(Nc2ccccc2)c(C#N)c(-c2ccccc2)n1 | 61.9% | 48.6% | 37.4% | 8.82% (active) | 23.1% | 60% | 32% | 18.4% | 88.2% | 71.4%
